MCL1-BIM inh: inhibitors of human MCL1 binding to BIM-BH3 peptide; AID 2057; 320,000 tested, 0.68% active; Q07820; GST-MCL1 / FITC-Bim-BH3 fluorescence polarization; inhibition, % at 10.9 µM;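 active = inhibition above the mean inhibition of all tested compounds plus 3 SD, set per campaign, cut at about 40% in these data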;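 also: 0% = DMSO wells and 100% = unlabeled Bim-BH3 peptide control; higher means more loss of mP so more displacement of Bim peptide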
Target sequence (Q07820 whole entry, looked up): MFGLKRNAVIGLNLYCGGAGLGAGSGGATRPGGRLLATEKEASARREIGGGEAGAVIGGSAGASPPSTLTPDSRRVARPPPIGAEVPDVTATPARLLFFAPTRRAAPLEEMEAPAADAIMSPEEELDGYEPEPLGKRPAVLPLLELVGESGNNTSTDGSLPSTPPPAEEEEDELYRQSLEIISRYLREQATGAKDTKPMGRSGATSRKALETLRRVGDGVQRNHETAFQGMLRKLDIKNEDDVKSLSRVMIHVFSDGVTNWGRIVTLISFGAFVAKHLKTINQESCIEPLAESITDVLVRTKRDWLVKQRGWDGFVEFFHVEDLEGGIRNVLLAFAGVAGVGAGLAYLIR
BCLXL inh: inhibitors of human Bcl-xL; Q07817; GST-Bcl-xL / FITC-Bim BH3 peptide fluorescence polarization; inhibition, % at 10.9 µM; 320,000 tested, 0.7% active;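 active = inhibition above the mean of all tested compounds plus 3 SD, cutoff set per campaign, cut at about 30% in these data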;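 also: 0% = DMSO wells and 100% = unlabeled Bim-BH3 peptide competitor; inhibitors lower millipolarization by displacing the labeled peptide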
Target sequence (Q07817 whole entry, looked up): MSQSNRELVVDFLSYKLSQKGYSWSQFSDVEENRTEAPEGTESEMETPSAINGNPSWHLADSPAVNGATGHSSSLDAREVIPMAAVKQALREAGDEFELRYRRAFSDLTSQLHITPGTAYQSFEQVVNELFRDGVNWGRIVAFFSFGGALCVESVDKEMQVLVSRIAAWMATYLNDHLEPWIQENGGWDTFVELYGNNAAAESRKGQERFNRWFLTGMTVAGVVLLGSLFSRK
Mcl1-Bid inh: Mcl-1/Bid interaction inhibition | TR-FRET Mcl-1/Bid-Dy647 peptide binding, 1536-well | Q07820 | inhibition, % at 21.7 µM | 220,000 tested, 0.97% active;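 active = compounds that cut the binding signal by more than half at the single screening dose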;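 also: His-tagged Mcl-1 with europium anti-His antibody binding Bid BH3 peptide; 0% = Mcl-1 plus peptide wells and 100% = peptide-only wells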
Mcl1 Noxa PPI: disrupts binding of human Mcl-1 to Noxa peptide; 220,000 tested, 1.5% active; inhibition, % at 21.7 µM; TR-FRET Mcl-1/Noxa peptide binding, 2 h;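 active = compounds that cut the protein-peptide binding signal by more than 50% relative to plate controls in a single-dose test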;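 also: His-tagged Mcl-1 with rhodamine Noxa BH3 peptide and terbium anti-His antibody; 0% = Mcl-1 plus Noxa peptide wells and 100% = peptide-only wells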
GLD-1 RNA inh: GLD-1-TGE RNA interaction inhibition (C. elegans); Q17339; AID 2280; 320,000 tested, 0.44% active; purified GLD-1 + fluorescein TGE RNA, fluorescence polarization; inhibition, % at 5.96 µM;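 active = percent inhibition above a per-plate cutoff, the plate mean of test compounds plus 3 SD, cut at about 30% in these data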;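 also: 0% = DMSO wells with GLD-1 and probe and 100% = wells lacking GLD-1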
Mcl-1 Bim block: inhibitors of Bim-Mcl-1 interaction, human; Q07820; Bead-based flow cytometry, Bim peptide-Mcl-1 binding; inhibition, % at 10 µM; 190,000 tested, 0.1% active; AID 1009; in the data active = inhibition above about 40%;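 also: 0% = no compound tracer wells and 100% = peptide blocker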
* hit, by the source's call; nt = no result shown. Hits are enriched below; roughly 2.3% of the tested compounds scored in any of these assays.

SMILES | MCL1-BIM inh | BCLXL inh | Mcl1-Bid inh | Mcl1 Noxa PPI | GLD-1 RNA inh | Mcl-1 Bim block
CC(=O)c1ccc(NC(=O)Nc2ccncc2)cc1 | 2 | 4 | -34 | 15 | 3 | 1
O=C(O)c1cc(-c2cc(C(=O)O)c3ccccc3n2)nc2ccccc12 | 8 | 4 | nt | nt | -4 | nt
O=C(COc1ncnc2cc([N+](=O)[O-])ccc12)NCc1ccc2c(c1)OCO2 | 9 | 3 | 12 | 60* | 8 | 6
CN(C)c1ccc(/C=N/NC(=O)COc2ccccc2)cc1 | 8 | 3 | -38 | 34 | 0 | -2
Cc1ccc2nc3sc(C(=O)Nc4c(C)[nH]c(=O)[nH]c4=O)c(N)c3cc2c1 | 9 | 10 | -37 | 56* | -9 | -1
Cc1ccc(C(=O)OCC(=O)Nc2ccccc2)cc1NC(=O)c1ccco1 | -9 | 1 | -11 | -7 | 5 | -7
CCOc1ccc(OCCN(C)Cc2ccccc2)cc1 | 10 | 6 | 59* | 10 | 4 | -5
O=C(Nc1nccs1)c1ccc(COc2ccc(F)cc2)o1 | -6 | -12 | -7 | 56* | 4 | 24
O=C(c1cc(-c2ccc3c(c2)OCO3)on1)N1CCOCC1 | 9 | 2 | -10 | -18 | 4 | -1
CC(=O)NC1C(=O)N=C(SCC(=O)NC(C)c2ccccc2)NC1=O (stereo unspecified) | 3 | 2 | 56* | 25 | 2 | -1
Cc1cc(/C=N/n2c(COc3ccccc3C)nc3ccccc3c2=O)c(O)c([N+](=O)[O-])c1 | 8 | -1 | -2 | 81* | 6 | -1
CCCN(CCC)S(=O)(=O)c1ccc(C(=O)Nc2cccnc2)cc1 | 5 | 6 | nt | nt | 8 | nt
CCc1nnc(NC(=O)CN2CCN(Cc3ccc(F)cc3)CC2)s1 | 2 | 4 | nt | nt | 4 | nt
CCc1ccc(/C=C2\Oc3c(ccc(O)c3CN3CCN(C)CC3)C2=O)cc1 | 34 | 42* | -4 | 4 | -2 | nt
O=C(CCS(=O)(=O)c1ccc(Br)s1)NC1CCCCCC1 | 1 | 1 | 78* | -8 | -10 | -2
Cc1cc(=O)[nH]c2c(C)cc(S(=O)(=O)N3CCOCC3)cc12 | 8 | -5 | nt | nt | 8 | nt
COc1ccc(C(=O)N/N=C/c2c[nH]c3ccccc23)cc1 | 11 | 3 | nt | nt | -1 | nt
O=S(=O)(Nc1ncccn1)c1ccc(NC(=S)Nc2ccc(Cl)cc2)cc1 | 6 | 6 | -24 | -3 | 0 | nt
COc1cc(OC)cc(C(=O)Nc2nnc(SCC(=O)NCc3ccco3)s2)c1 | -2 | 3 | nt | nt | -1 | nt
Cc1cc2oc(=O)cc(CN3CCN(S(=O)(=O)c4ccc5c(c4)OCCO5)CC3)c2cc1C | -5 | 3 | 1 | -11 | 0 | -2
C[C@H]1CN=C(N(C)C)N1CC1CCC(C(C)(C)C)CC1 (stereo partly specified) | 2 | 5 | nt | nt | 2 | nt
Cn1c(=O)c2c(nc(Cc3ccc(N)cc3)n2C)n(C)c1=O | -4 | -4 | 98* | 12 | 6 | nt
C/C=C(/C)C(=O)Nc1cccc(C2=NOC3(C2)C[C@H](C(N)=O)N(C(=O)c2ccc(Cl)cc2)C3)c1 (stereo partly specified) | 12 | 7 | -24 | 9 | -12 | nt
Cc1sc2nc3ccc(NCc4ccco4)nn3c(=O)c2c1C | 29 | 34* | -53 | 40 | 10 | 8
CC1Cc2cc(S(=O)(=O)N3CCN(c4cccc(Cl)c4)CC3)ccc2N1C(=O)C1CC1 (stereo unspecified) | -2 | -1 | nt | nt | 4 | nt
SMILES | MCL1-BIM inh | BCLXL inh | Mcl1-Bid inh | Mcl1 Noxa PPI | GLD-1 RNA inh | Mcl-1 Bim block
O=C(CSc1nnc(Cc2ccccc2)n1Cc1ccccc1)NCc1ccco1 | -8 | 5 | -10 | -7 | 1 | -4
Cc1cccc2cc(/C=N/NC(=O)c3ccncc3)c(Cl)nc12 | 9 | 6 | -15 | -3 | 4 | nt
FC(F)(F)c1nc(=S)c2ccccc2[nH]1 | nt | nt | -48 | 32 | nt | 86*
COc1ccccc1NS(=O)(=O)c1cccc(NC(=O)C2CC(=O)N(Cc3ccccc3)C2)c1 (stereo unspecified) | 0 | -1 | 88* | 12 | 6 | 1
CN(Cc1c(O)ccc2c1oc(=O)c1ccccc12)C1CCCCC1 | 30 | 14 | 65* | -56 | 0 | -4
COc1ccc(CNC(=O)COC(=O)c2cc(-c3ccco3)nc3ccccc23)cc1 | nt | nt | 9 | 89* | nt | -1
Cn1c(CNc2nc(-c3ccccc3)cs2)nnc1SCC(=O)N1CCc2ccccc21 | 3 | -2 | -18 | 5 | 6 | 51*
CC(=O)C1C(c2cn(-c3ccccc3)nc2-c2cccs2)NC(=O)NC1(O)C(F)(F)F (stereo unspecified) | -11 | -2 | 10 | 10 | 4 | -2
O=C(Nc1ccc(S(=O)(=O)Nc2ncccn2)cc1)c1ccc2ncsc2c1 | -1 | 7 | 90* | 60* | -6 | nt
Cc1[nH]c2ccccc2c1C(=O)COC(=O)C1CCC(=O)N1 (stereo unspecified) | -1 | 2 | -56 | 10 | 4 | -1
COc1ccc(-c2cc(=O)oc3cc(OC(C)C(=O)O)ccc23)cc1 (stereo unspecified) | 0 | 0 | 29 | 13 | 4 | -3
Cc1ccc(Cn2c(=O)c3c(ncn3C)n(C)c2=O)cc1 | 3 | 10 | nt | nt | 4 | nt
Cc1ccc(CNC(=O)C(OC(=O)c2cccs2)C(C)C)cc1 (stereo unspecified) | 8 | 0 | nt | nt | 3 | nt
C/C(=C\c1ccccc1)C(=O)Nc1nc2ccc([N+](=O)[O-])cc2s1 | 4 | 4 | -10 | 21 | 3 | -3
O=C(O)c1ccccc1C(=O)c1ccc(Br)s1 | -1 | -1 | -20 | 54* | -7 | 1
Cc1ccccc1NS(=O)(=O)c1cc(C(=O)N2CCCC2)ccc1C | 0 | 48* | -16 | 3 | -2 | -3
CN(CCO)c1nc(N)c2c(N)nc3c(c2c1C#N)CC(=O)N3Cc1cccs1 | 41* | 36* | -19 | 36 | -1 | 6
COc1ccc(N/C=C/C(=O)c2cc(OC)c(OC)c(OC)c2)cc1 | 5 | 2 | nt | nt | -7 | nt
CC(=O)Nc1nnc(SCc2cccc(F)c2)s1 | 2 | 47* | -3 | 8 | 0 | 0
O=C(Cc1ccc(Cl)cc1)Nc1ccc(N2CCCC2)cc1 | 6 | 3 | -24 | -6 | 3 | -4
COc1cc(C(=O)NCCCNc2nc3cc(C)cc(C)c3cc2C#N)cc(OC)c1OC | -4 | 0 | -4 | 3 | 3 | 0
CCc1ccc(O)c(N=Cc2ccccc2O)c1 | 2 | 6 | -16 | 2 | 6 | -2
Cc1cc(C)cc(OCC(=O)Nc2ccccc2C(=O)N2CCOCC2)c1 | 1 | 1 | nt | nt | 2 | nt
Cc1cccc(N(C)c2cc(C)nc3nc(C)nn23)c1 | 0 | 1 | 3 | 6 | -2 | -4
Cc1cccc(OCC(=O)Nc2ccc(N3CCCC3)cc2)c1C | 14 | 4 | -24 | 62* | -2 | 20
CC(=O)N1CCc2cc(S(=O)(=O)NC(Cc3ccccc3)C(=O)NC3CCCCCC3)ccc21 (stereo unspecified) | 6 | 1 | 99* | 103* | 5 | -4
O=C1/C(=C/c2ccccn2)SC(=S)N1c1ccc(O)cc1 | -3 | 1 | 31 | 77* | 2 | nt
